From PubChem BioAssay (NCI)
This is part of a sample that, as a whole, favours compounds with a hit. Of some 79,000 tested, about 15% had one in any assay. Calls of active or inactive are those of the source. Rule as the data show it: active = growth inhibition above about 70%; inactive = the rest.

Columns and labels:
[1] = NCI Yeast Anticancer Drug Screen. Data for the rad50 strain (AID 155);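 also: 0% = growth of vehicle-only cultures of the same strain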; conditions: S. cerevisiae rad50 strain growth inhibition; at 50.0 µM; hits give high values
Procedure, shortened: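 Inhibition values express reduced yeast growth in compound-treated cultures relative to vehicle-treated controls.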

[2] = NCI Yeast Anticancer Drug Screen. Data for the mec2-1 strain (AID 157); conditions: S. cerevisiae mec2-1 strain, at 50.0 µM, hits give high values
Procedure, shortened: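 Test agents were screened against the mec2-1 yeast strain, with defined DNA repair or cell cycle alteration. Growth was scored as inhibition against vehicle-only controls.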

[3] = NCI Yeast Anticancer Drug Screen. Data for the sgs1 mgt1 strain (AID 161);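 also: 0% = growth of cultures given vehicle only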; conditions: S. cerevisiae sgs1 mgt1 strain, at 50.0 µM, hits give high values
Procedure, shortened: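 Test agents were incubated with a DNA-repair-mutant yeast strain. Growth was then read and compared against vehicle-treated controls.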

[4] = NCI Yeast Anticancer Drug Screen. Data for the cln2 rad14 strain (AID 165);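 also: 0% = growth equal to vehicle treated cultures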; conditions: S. cerevisiae cln2 rad14 strain, at 50.0 µM, hits give high values
Procedure, shortened: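 Growth of compound-exposed yeast (cln2 rad14 genotype) measured and expressed as inhibition relative to vehicle.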

[5] = NCI Yeast Anticancer Drug Screen. Data for the bub3 strain (AID 167); conditions: S. cerevisiae bub3 mutant strain, at 50.0 µM, hits give high values
Procedure, shortened: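 Steps: expose the mutant yeast strain to compound; grow alongside vehicle-treated cultures; measure growth; express inhibition against the vehicle cultures.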

[6] = NCI Yeast Anticancer Drug Screen. Data for the mlh1 rad18 strain (AID 175); conditions: S. cerevisiae mlh1 rad18 strain growth inhibition; at 50.0 µM; hits give high values
Procedure, shortened: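 In this whole-cell yeast screen, a strain with altered DNA damage repair is challenged with compound, and its growth is measured against matched vehicle-treated controls.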

Measured: growth inhibition

CN(C)c1ccc(NP(=O)(Nc2ccc(N(C)C)cc2)N(CCCl)CCCl)cc1
inactive: [1] 24.2% | [2] 2.1% | [3] 11% | [4] 5.8% | [5] 12.2% | [6] 7.6%

[C-]#[O+].[C-]#[O+].[C-]#[O+].[C-]#[O+].[C-]#[O+].[C-]#[O+].[C-]#[O+].[C-]#[O+].[C-]#[O+].[CH2-]C.[Co].[Co].[Co]
inactive: [1] 25.6% | [2] 9.9% | [3] 19.1% | [4] -2.3% | [5] 24.2% | [6] 33.8%

O=C1NC(=S)NC(=O)C1=Cc1ccc2ccccc2n1
inactive: [1] -7.9% | [2] -0.6% | [3] 1.55% | [4] 8.4% | [5] -6.35% | [6] -16.4%

O=[C-]/C=C/c1ccccc1.[C-]#[O+].[C-]#[O+].[Fe+2].[c-]1ccccc1
inactive: [1] 21.8% | [2] 2.5% | [3] 5.95% | [4] -3% | [5] -7.1% | [6] 7.15%

O=NNc1cnc2ccccc2n1
inactive: [1] 48.5% | [2] -0.25% | [3] -9.75% | [4] -5.4% | [5] -38.2% | [6] 12.2%

N#CC1=C(C#N)C(=O)C(Cl)=C(Cl)C1=O
inactive: [1] 14.9% | [2] 24.9% | [3] 16.9% | [4] 8.7% | [5] 16.6% | [6] 29.2%

O=NN(c1ccccc1)c1ccccc1
inactive: [1] 12.2% | [2] 9.8% | [3] -8.6% | [4] -22.3% | [5] -10.1% | [6] 34.5%

ClC1CC2CC1C1CNCC21 (centres undefined)
inactive: [1] -15.2% | [2] -14.6% | [3] -4.05% | [4] -15.8% | [5] -1.05% | [6] -21%

C=CC1CN2CCC1CC2C(O)c1ccnc2ccccc12 (centres undefined)
inactive: [1] 11.9% | [2] -3.7% | [3] 5.95% | [4] 10.9% | [5] 20.1% | [6] 4.1%

C=CC1CN2CCC1CC2C(O)c1ccnc2ccccc12 (centres undefined) (tested in a mixture with another compound)
inactive: [1] -3.9% | [2] -17.1% | [3] -5.4% | [4] -4.05% | [5] -1.4% | [6] 1.75%

CCN(CC)CCN(CC)CC.CCN(CC)CCN(CC)CC.[Cu+2].[Cu+2].[O-][Cl+3]([O-])([O-])[O-].[OH3+].[OH3+]
inactive: [1] -2.85% | [2] 1.85% | [3] -0.35% | [4] 16.1% | [5] 12.6% | [6] 15.7%

COc1cc(/C=N/NC(=O)CN(C)C)cc(OC)c1N(CCCl)CCCl
inactive: [1] 8.85% | [2] 10.4% | [3] -15.7% | [4] 17.9% | [5] -2.25% | [6] 5.2%

O=C(COc1ccc(Cl)c(Cl)c1)Nc1ccc[n+](Cc2ccc(S(=O)(=O)F)c(Cl)c2)c1
inactive: [1] 62%
active: [2] 94.3% | [3] 98.3% | [4] 95.8% | [5] 94.8% | [6] 99.5%

CCC(=O)OC1(c2ccccc2)CCN(C/C=C/c2cccc3ccccc23)CC1
inactive: [4] 62.8%
active: [1] 86.3% | [2] 76.2% | [3] 89% | [5] 83% | [6] 87.2%

O=C1OC(C(O)CO)C(O)=C1OC[N+]1(CCCl)CCN(CCCl)CC1 (centres undefined)
inactive: [1] 11.8% | [2] 12.7% | [3] 4.9% | [4] 4.7% | [5] 10.3% | [6] 9.4%

CCC1(CCC(C)C)C(=O)NC(=O)N(C)C1=O (centres undefined)
inactive: [1] -6.05% | [2] -1.2% | [3] -1.75% | [4] -19.4% | [5] -11.3% | [6] -4.05%

CC(C)CCC1C(=O)N(C)C(=O)N(C)C1=O
inactive: [1] -9% | [2] -6.55% | [3] 3.15% | [4] -0.5% | [5] 0.55% | [6] 2.05%

N=Cc1c(O)[nH]c(=O)[nH]c1=O
inactive: [1] 1.4% | [2] 8.75% | [3] 3.45% | [4] -10.4% | [5] 0.65% | [6] -0.8%

[Cl][Ni][Cl].[NH-]CCN1CC1.[NH-]CCN1CC1
inactive: [1] -9.75% | [2] 19.4% | [3] 19.4% | [4] -26.4% | [5] -4.55% | [6] -5.75%

CCOC(OCC)/C(=C\N(C)C)N=C(C#N)C#N
inactive: [1] 0.95% | [2] -2.4% | [3] 5.35% | [4] -35.4% | [5] 3.25% | [6] -2.05%

c1ccc(CCN2CCCCC2)cc1
inactive: [1] 23.2% | [2] -4.6% | [3] 10.4% | [4] -2.45% | [5] -14.5% | [6] 33.9%

CC(C)N1C(=O)NC(=O)C2(CCCC2)C1=O
inactive: [1] -2.15% | [2] 3.05% | [3] -1.5% | [4] -28.4% | [5] -12.6% | [6] -2.5%

CCN1CCOC(O)(c2cc(Cl)cc(Cl)c2Cl)C1 (centres undefined)
inactive: [1] 17.4% | [2] -11.2% | [3] 8.9% | [4] -24.7% | [5] 26.1% | [6] 14.8%

O=S(=O)(O)C(Br)(Br)Br
inactive: [1] 29.4% | [2] 5.3% | [3] 23.6% | [4] -26.9% | [5] 7.25% | [6] 28.2%

O=C(OC12CCN(CC1)CC2)c1ccccc1
inactive: [1] -7.55% | [2] 8.6% | [3] 4.25% | [4] -50.2% | [5] 8.15% | [6] 0.5%

Cc1ccc(C(=O)Nc2ccc(CP(=O)(O)O)cc2)cc1NC(=O)c1cccc(NC(=O)Nc2cccc(C(=O)Nc3cc(C(=O)Nc4ccc(CP(=O)(O)O)cc4)ccc3C)c2)c1
inactive: [1] -0.5% | [2] 0.95% | [3] 3.6% | [4] -10.3% | [5] -1.55% | [6] -9.25%

[Se]=P(c1ccccc1)(N1CC1)N1CC1
inactive: [1] 33.2% | [2] 10.2% | [3] 11.8% | [4] 3.55% | [5] -1.3% | [6] 6.85%

Clc1ccc(C(c2ccc(Cl)cc2)c2ccccn2)cc1
active: [1] 98.5% | [2] 98.3% | [3] 98.5% | [4] 97.8% | [5] 98.3% | [6] 98.4%

Cn1cc([N+](=O)[O-])c([N+](=O)[O-])c1
inactive: [1] -3.8% | [2] 2.5% | [3] -11.6% | [4] -74.8% | [5] -6.3% | [6] 0.85%

N#CC1(c2ccccc2)CCNCC1
inactive: [1] -2.2% | [2] -33.5% | [3] -3.15% | [4] 1.05% | [5] -0.5% | [6] -17.8%

CC(C)(C)P(O)(=S)c1ccccc1 (centres undefined) (tested in a mixture with another compound)
inactive: [1] 2.65% | [2] 2.1% | [3] 1.9% | [4] -34.2% | [5] -24.6% | [6] 5.35%

CC(C(=O)c1ccccc1)N(C)Cc1ccccc1 (centres undefined)
inactive: [1] -27.4% | [2] -2.05% | [3] 6.75% | [4] -36.7% | [5] 42.5% | [6] 17.1%

O=C1CC(=O)NC(=S)N1
inactive: [1] 2.15% | [2] 21.1% | [3] -13.5% | [4] -21.4% | [5] 4.85% | [6] -5.75%

CCOC(=O)C1C(=O)NC2CCC(=O)CC21c1ccc2c(c1)OCO2 (centres undefined)
inactive: [1] 10.7% | [2] -9.5% | [3] -1.8% | [4] -3.55% | [5] 23.9% | [6] 11.2%

CNC(=O)Oc1ccc(Br)cc1Br
inactive: [1] 29.4% | [2] -0.95% | [3] -2.6% | [4] -3.55% | [5] 10.9% | [6] 2.35%

N#C[CH2][Sn]([c]1ccccc1)([c]1ccccc1)[c]1ccccc1
active: [1] 98.8% | [2] 98.8% | [3] 99% | [4] 98% | [5] 98.5% | [6] 98.9%

CNN(C)P(=O)(Oc1ccccc1)N(C)NC
inactive: [1] 5.5% | [2] -7.3% | [3] -9.15% | [4] 7.9% | [5] -2.1% | [6] -5.15%

CCCCCCCCCCCCCCCC[As](CCCCCCCCCCCCCCCC)SC1OC(COC(C)=O)C(OC(C)=O)C(OC(C)=O)C1OC(C)=O (centres undefined)
inactive: [1] 6.55% | [2] 3.55% | [3] 19.9% | [4] -4.7% | [5] 1.5% | [6] 3.55%

CCC(C)OC(=O)Nc1cccc(OC(=O)NC)c1 (centres undefined)
inactive: [1] 4.75% | [2] -22.6% | [3] -2.1% | [4] -2.15% | [5] -1.6% | [6] -0.3%
